From PubChem BioAssay (NCATS)
Unmarked numbers belong to inactive results. No rule for the calls is given here.

The compounds below were run on HIV-1 nucleocapsid protein NCp7 (binding to TG oligonucleotide) (assay: HIV Nucleocapsid (AID 346;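 also: potency is for inhibitors that block NC binding and lower polarization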)). Conditions: HIV-1 NC / fluorescein-TGTGTGTG probe, fluorescence polarization.
How it was run: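 Fluorescence polarization binding of 100 nM HIV-1 NC to 10 nM fluorescein-labelled TG4xF oligonucleotide. Buffer was Hepes pH 7.5 with 250mM NaCl, 1uM ZnCl2, TCEP and 2-mercaptoethanol. Compounds were incubated 1 hr at room temperature before the read.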
Potency is read from the fitted curve at half-maximal effect.

Structure (SMILES)	Potency [µM]
COc1ccc(CNc2ncncc2-c2ccc3c(c2)OCO3)c(OC)c1	> 20
CN(Cc1ccco1)c1ncnc2ccc(-c3cccc(NS(C)(=O)=O)c3)cc12	> 20
c1ncc(-c2ccoc2)c(NC2CC2)n1	> 20
CN1CCN(c2ncc3nc(CCc4ccccc4)c(=O)n(C)c3n2)CC1	> 20
CS(=O)(=O)N1CCC2(CCCN(Cc3ccc(C#N)cc3)C2)CC1	> 20
CCNc1ncc2nc(-c3ccc(OC)cc3)c(=O)n(CCC#N)c2n1	> 20
COc1ccc(-c2nc3cnc(N4CCOCC4)nc3n(C[C@H]3CCCO3)c2=O)cc1	> 20
COc1ccc(-n2c(=O)c(-c3cccs3)nc3cnc(N4CCOCC4)nc32)cc1	> 4
COc1ccc(NC(=O)N2CC3(CCN(C(=O)c4cc(C(F)(F)F)cc(C(F)(F)F)c4)CC3)C2)cc1	> 20
CC(=O)N1CCC[C@@]2(CCN(C(=O)Nc3ccccc3)C2)C1	> 20
COc1ccccc1CNc1cc(-c2ccccc2CN(C)C)ncn1	> 20
COCC(=O)N1CCC2(CC1)CN(C(=O)Nc1ccc(OC)cc1)C2	> 20
Cn1c(=O)c(-c2cccs2)nc2cnc(OCc3ccccc3)nc21	> 20
CC(C)NC(=O)N1CCCC2(CCN(C(=O)c3ccco3)CC2)C1	> 20
O=C(c1cccc(F)c1)N1CCC2(CCCN(c3ccccn3)C2)CC1	> 20
CC(=O)NCCNc1nc(-c2ccccc2C(F)(F)F)nc2ccccc12	> 20
N#Cc1cccc(NC(=O)N2CC[C@@]3(CCCN(S(=O)(=O)c4ccccc4)C3)C2)c1	> 20
O=C(c1cnccn1)N1CCC2(CCCN(Cc3ccccc3)C2)CC1	> 20
CC(=O)N1CCC2(CC1)CN(C(c1ccccc1)c1ccccc1)C2	> 20
CCNc1ncc2nc(-c3ccc(Cl)cc3)c(=O)n(-c3ccc(OC)cc3)c2n1	> 4

Structure (SMILES)	Potency [µM]
COc1ccccc1CNc1ccnc(-c2cccc(NS(C)(=O)=O)c2)n1	> 20
COc1ncc2nc(-c3cc(F)cc(F)c3)c(=O)n(C[C@H]3CCCO3)c2n1	> 20
Cc1ccccc1-c1nc(NCc2cccnc2)c2ccccc2n1	> 20
COc1ccc(CNc2ncncc2-c2cccnc2)c(OC)c1	> 20
O=c1cnc2cnc(OCc3ccccc3)nc2n1CCc1ccccc1	> 20
O=c1c(CCc2ccccc2)nc2cnc(Oc3cccc(Cl)c3)nc2n1C[C@H]1CCCO1	> 20
Cc1nc2cnc(Nc3ccccc3)nc2n(Cc2cccs2)c1=O	> 20
COc1ccc(C(=O)N2CCC3(CCCN(c4cccc(-c5ccccc5)c4)C3)CC2)cc1	> 20
COc1ccc(-c2nc3cnc(N4CCN(C)CC4)nc3n(Cc3ccc(F)cc3)c2=O)cc1	> 20
O=c1c(-c2ccc(F)cc2)nc2cnc(N3CCOCC3)nc2n1Cc1cccs1	> 20
Cn1cccc1C(=O)N1CCC[C@@]2(CCN(Cc3cc(C(F)(F)F)cc(C(F)(F)F)c3)C2)C1	> 20
CC(C)CN1CCC2(CC1)CCN(S(=O)(=O)c1ccccc1)CC2	> 20
CN(C)Cc1ccccc1-c1cncnc1Nc1ccc(F)cc1	> 20
CC(C)CN1CC2(CCN(S(=O)(=O)c3ccccc3)CC2)C1	> 20
COc1ccc(CNc2cc(-c3cccc(C#N)c3)ncn2)c(OC)c1	> 20
N#Cc1cccc(-c2cc(NCc3cccnc3)ncn2)c1	> 20
Cc1cnc(CNc2cc(-c3c(C)noc3C)ncn2)cn1	> 20
COc1cccc(-c2cncnc2NCc2cccs2)c1	> 20
CS(=O)(=O)Nc1cccc(-c2cncnc2Nc2ccccc2)c1	> 20
COc1cccc(Cn2c(=O)c(-c3ccc(F)cc3)nc3cnc(N(C)C)nc32)c1	> 20
